Hit rate of the full screen: of about 220,000 compounds, about 530 (0.24%) were called active. The full list was thinned out, with actives kept by preference. Results with a measured potency or affinity are listed apart. A number with no mark means an inactive call. No stated cut-off is given here; in the data, active means inhibition above about 13%; inconclusive means no clear call, values can overlap the other calls; inactive means below that.

Chain of Bifunctional protein GlmU (Mycobacterium tuberculosis (strain ATCC 25618 / H37Rv)) (P9WMN3 whole entry, looked up): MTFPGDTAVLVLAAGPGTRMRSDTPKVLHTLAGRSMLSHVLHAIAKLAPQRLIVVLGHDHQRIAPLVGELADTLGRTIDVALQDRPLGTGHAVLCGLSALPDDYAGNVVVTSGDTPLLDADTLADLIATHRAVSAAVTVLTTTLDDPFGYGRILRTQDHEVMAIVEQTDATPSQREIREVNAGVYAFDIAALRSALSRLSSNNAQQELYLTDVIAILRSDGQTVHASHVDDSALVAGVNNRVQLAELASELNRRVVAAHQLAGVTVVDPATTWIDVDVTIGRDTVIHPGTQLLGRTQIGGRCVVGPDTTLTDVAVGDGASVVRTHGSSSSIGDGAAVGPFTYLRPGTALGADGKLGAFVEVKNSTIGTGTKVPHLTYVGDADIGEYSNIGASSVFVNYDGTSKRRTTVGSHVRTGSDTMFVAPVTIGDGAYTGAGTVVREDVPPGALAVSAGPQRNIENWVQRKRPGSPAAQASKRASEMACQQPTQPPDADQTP

The assay concerns the target Bifunctional protein GlmU (Mycobacterium tuberculosis (strain ATCC 25618 / H37Rv)) (UniProt P9WMN3). Briefly: inhibition of mycobacterial GlmU enzyme – biochemical, glucosamine-1-phosphate acetyltransferase (AID 1376).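 Further: 0% = complete reaction with vehicle and 100% = reaction without substrate.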 The following applies: M. tuberculosis GlmU acetyltransferase enzyme assay; hits give high values;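 tested at 30 µM in the primary screen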.
As usually defined, the inhibition is the change of the read-out against control, counted positive when it falls. Consider `CCN(CC)C(=O)c1[nH]cnc1C(=O)N[C@@H](C)C(=O)OC(C)(C)C`, for which the inhibition is -5.07%.

In the case of `CC(=O)Nc1ccccc1C(=O)C(=O)Nc1ccc(C)c(C)c1`, the inhibition is -3.19%.

In the case of `COc1ccc(C(C(=O)NC2CCCC2)N(CC2CCCO2)C(=O)Cn2nnc(-c3ccc(C)o3)n2)cc1` (centres undefined), the inhibition is 0.08%.

In the case of `Nc1c(C(=O)O)ccc2c1C(=O)c1ccccc1C2=O`, the inhibition was 5.83%.

In the case of `O=C(NCc1ccc2c(c1)OCO2)C1CC(c2cccc(Br)c2)=NO1` (centres undefined), the inhibition is 5.45%.

With `Cc1ccc(NC(=O)CN(C)C(=O)c2ccc(S(=O)(=O)N(C)c3ccccc3)cc2)cc1`, the inhibition is 2.55%.

For `O=C1C(Cl)=C(NCCc2ccccc2)C(=O)N1CCc1ccccc1`, the inhibition is 1.54%.

On to `COc1ccc(OCC(=O)c2c(O)c3ccccc3oc2=O)cc1`, for which the inhibition is 13.8% (active).

In the case of `CC(CCc1ccccc1)NC(=O)c1ccccc1` (centres undefined), the inhibition was -2.82%.

As to `O=C(Nc1cccc(S(=O)(=O)N2CCOCC2)c1)c1ccc(Cl)c([N+](=O)[O-])c1`, the inhibition was -7.13%.

Take `Nc1c(C(=O)NC2CC2)sc2nc3c(c(-c4ccco4)c12)CC/C3=C/c1ccco1`: the inhibition was 16.9% (active).

Turning to `CCN(CC(=O)Nc1ccc(OC(F)F)cc1)C1CCCCC1`, the inhibition is 2.82%.

Turning to `O=C(O)c1ccc(N=Nc2c(O)[nH]c3ccccc23)cc1`, the inhibition is -3.4%.

On to `Cc1noc(NS(=O)(=O)c2ccc(N/C=C\C(=O)c3ccncc3)cc2)c1C`, for which the inhibition is 3.38%.

For `O=C1C(Cl)=C(Nc2ccccc2O)C(=O)N1c1ccccc1`, the inhibition is 42.6% (active).

On to `COc1ccc(OC)c(NC(=O)CCN2CCCCCC2)c1`, for which the inhibition was -10.2%.

Regarding `O=C(CSc1ccc(Cl)cc1)NN=C1CCCCCC1`, the inhibition is 0.28%.

Take `CCN(CC)S(=O)(=O)c1cc(NC(=O)Cc2n[nH]c(=O)c3ccccc23)ccc1C`: the inhibition is 7.13%.

Regarding `CCC(=O)Nc1c(C)cc(C)cc1Cl`, the inhibition was 2.67%.

Consider `CCC(=O)NCc1c(Cl)cccc1-n1cccc1`, for which the inhibition is -2.25%.

With `CC(C)CCN1CCN(CC#Cc2ccccc2)CC1CCO` (centres undefined), the inhibition was -6.43%.

For the compound `CCN(CC)S(=O)(=O)c1cc(NC(=O)COC(=O)CCC(=O)c2cccs2)ccc1C`, the inhibition is 1.97%.

`O=C(CN(C(=O)c1cc2c(s1)CCC2)C1CCCC1)NCc1cccs1`: the inhibition was 5.33%.

For `COC(=O)Cc1ccc(NC(=S)NCCSc2ccc(Cl)cc2)cc1`, the inhibition was 3.25%.

Regarding `N#CC1=C(N)N(c2ccccc2)C2=C(C(=O)CCC2)C1c1cccs1` (centres undefined), the inhibition was 2.47%.

Regarding `O=C1N=C(N2CCOCC2)S/C1=C1\C(=O)N(Cc2ccccc2)c2ccccc21`, the inhibition is 0.6%.

In the case of `O=C(Nc1ccccc1)c1ccc2nsnc2c1`, the inhibition is 19.3% (active).

In the case of `CCOC(=O)C1=C(N)N(c2ccccc2)C(=O)C1`, the inhibition is 1.91%.

For the compound `O=C(O)c1cc(-c2ccc(/C=C3\NC(=O)N(c4ccccc4)C3=O)o2)ccc1Cl`, the inhibition was 13.6% (active).

Regarding `Cc1cc(O)c2c(c1)C(=O)c1cc(O)cc(O)c1C2=O`, the inhibition was -2.62%.

`Cc1ccc(C)n1-c1cccc(NC(=O)c2ccccc2)c1`: the inhibition was -0.99%.

`CCOc1cc(CNCc2cccs2)ccc1OCC(=O)NC(C)(C)C`: the inhibition was 4.39%.

In the case of `Cc1ccc(C(=O)Nc2ccc(C(=O)O)cc2)cc1S(=O)(=O)NCc1ccccc1`, the inhibition is -0.6%.

Take `Cc1noc(C)c1C(=O)N1CCCc2ccccc21`: the inhibition was -6.07%.

Regarding `COc1ccc(N)c2c1C(=O)c1ccccc1C2=O`, the inhibition is 11.8%.

Turning to `CCOc1ccc(N(CC(=O)NCC2CCCO2)C(=O)CCC(=O)Nc2nccs2)cc1` (centres undefined), the inhibition was -0.08%.

`CN(C)c1cc(Nc2cccc(O)c2)c([N+](=O)[O-])c2nonc12`: the inhibition was -3.39%.

Turning to `COC(=O)CN(c1nc(C)c(Br)c(OC)n1)S(=O)(=O)c1ccc(C)cc1`, the inhibition was 1.24%.

Consider `O=S(=O)(Nc1ccc(N2CCCCC2)cc1)c1ccc(F)c(F)c1`, for which the inhibition is 1.08%.

`O=C(NNC(=S)NC(=O)c1cccnc1)c1ccc(F)cc1`: the inhibition was 13.5% (active).

For `CN(CCC1CCOCC1)Cc1nc(Cc2ccccc2F)no1`, the inhibition is 3.72%.

Consider `FC(F)(F)c1ccccc1NC(=S)N1CCN(Cc2ccc3c(c2)OCO3)CC1`, for which the inhibition is -0.82%.

Consider `Cc1ccc(C(=O)NCc2ccccn2)cc1Cl`, for which the inhibition was -4.77%.

Take `CC(C)CCNC(=O)CCCOc1cc(=O)n(C)c2ccccc12`: the inhibition was 4.37%.

`COc1ccc(CCn2c3c(c(=O)[nH]c2=O)C(NC(=O)c2cccs2)(C(F)(F)F)C(=O)N3)cc1OC` (centres undefined): the inhibition is 13.3% (active).

On to `COc1cc(O)c(C(CCN2CCCC2)c2cc(OC)c(OC)c(OC)c2)c(OC)c1` (centres undefined), for which the inhibition is 1.11%.

With `CCCCOc1ccc(NC2=NC3(CCCCC3)N=C(N)N2)cc1`, the inhibition was -13.7%.

Turning to `Cc1ccc(N=CC2=C(O)CC(C)(C)CC2=O)nc1`, the inhibition was 0.57%.

Regarding `COc1cccc(/C=N/N2C(=O)CSC2=S)c1O`, the inhibition was 5.18%.

As for `CCOC(=O)c1cnc2c(-c3ccc(Cl)cc3)c(C)nn2c1N`, the inhibition was -0.25%.

With `COc1ccc(NC2=NC3(CCCCC3)N=C(N)N2)cc1`, the inhibition was 26% (active).

On to `CCCCC(=O)c1c(O)c2ccccc2oc1=O`, for which the inhibition was 0.58%.

`CCn1c(-c2ccc(N(C)C)cc2)nc2ccccc21`: the inhibition was 13.3% (active).

For `COc1ccc(C2(C)NC(=O)N(CC(=O)NCCC3=CCCCC3)C2=O)cc1OC` (centres undefined), the inhibition is -7.87%.

With `CSc1ccc(CNc2nnnn2C)cc1`, the inhibition is -1.37%.

For the compound `CSc1nnc([C@@H]2CCCN2C(=O)OC(C)(C)C)o1`, the inhibition was 6.66%.

Turning to `CCn1c(SCC(=O)N2CCc3ccccc32)nc2c(c1=O)SC(C)C2` (centres undefined), the inhibition was 2.91%.

On to `O=C/C(=C\Nc1ccccn1)c1nc2cc(Cl)ccc2o1`, for which the inhibition is -1.58%.

For `COCCn1c(Cc2ccccc2)nnc1SCC(=O)Nc1ccccc1`, the inhibition is 2.41%.

Regarding `O=C1c2cccc(O)c2C(=O)c2c(O)cccc21`, the inhibition is 6.42%.

With `Cc1cccc(Oc2ccc(NC(=O)c3ccccc3C(=O)O)cc2)c1`, the inhibition is 1.43%.

Regarding `O=C1OC(c2cccs2)=N/C1=C\c1ccc(-c2ccccc2Cl)o1`, the inhibition is 7.66%.

As to `Cn1cc(/C=N/NC(=O)c2cc3cc(Br)ccc3o2)c2ccccc21`, the inhibition was -2.19%.

`O=C(COC(=O)/C=C/c1ccccc1[N+](=O)[O-])NC1CCS(=O)(=O)C1` (centres undefined): the inhibition was 6.21%.

As for `O=C(CC(NC(=O)c1ccccc1Cl)c1ccccc1)NC1=NCCS1` (centres undefined), the inhibition is 2.83%.

Turning to `Cc1ccccc1NC(=O)CN1C(=O)S/C(=C\c2ccc(-c3cccc(C(=O)O)c3C)o2)C1=O`, the inhibition was -5.01%.

In the case of `COc1ccc(NC(=O)CCS(=O)(=O)c2ccc3c(c2)CCCN3C(C)=O)cc1`, the inhibition was 0.16%.

In the case of `O=C(O)c1ccccc1C(=O)Nc1cccc([N+](=O)[O-])c1`, the inhibition is 17.2% (active).

`CC1=C(C/C(C)=C/c2ccccc2)/C(=C/CO)[C@@H]2OC(=O)O[C@]2(C)C12CC2`: the inhibition was 3.53%.

Consider `Cc1nc2cccc(C(=O)NCc3ccccc3)c2o1`, for which the inhibition is -4.24%.

For the compound `CCCCCC/C(C)=C1/SC(=S)NC1=O`, the inhibition is -3.54%.

Regarding `COc1ccc(C=C2C(=O)c3ccccc3C2=O)cc1O`, the inhibition is 9.53%.

As for `O=C(NCc1ccc(C(=O)N2CCC3(CC2)OCCO3)cc1)c1cccc(Br)c1`, the inhibition is 1.96%.

As for `Cc1occc1C(=O)N/N=C/c1cnn(C)c1C`, the inhibition is 0.23%.

As for `O=C(O)CCCN1C(=O)/C(=C\c2ccco2)SC1=S`, the inhibition is 23.1%.

Turning to `Cc1ccc(NC(=O)CC2=NC(=O)C(CC(=O)Nc3ccccc3C)S2)cc1` (centres undefined), the inhibition was 0.67%.

For `Cc1cc(S(=O)(=O)NCc2ccccc2)ccc1OCC(=O)N1CCOCC1`, the inhibition was 0.4%.

For the compound `Cc1ccccc1NC(=O)C(C)n1c2ccccc2c2nc(=O)cc(C)n21` (centres undefined), the inhibition was -3.29%.

As for `CC(C)(C)C1CCC(=NNC(=O)c2cc3c(s2)CCCC3)CC1` (centres undefined), the inhibition is -4.64%.

For the compound `COc1ccccc1OCCCCN1CCN(C(c2ccccc2)c2ccccc2)CC1`, the inhibition was -0.89%.

As to `CCOC(=O)CSc1nc(C)c(C(C)=O)cc1C(N)=O`, the inhibition was 1.16%.

As to `Cc1ccc(SCc2cc(=O)[nH]c(N3CCN(C)CC3)n2)cc1`, the inhibition is 2.83%.

Take `COC(=O)c1cc(O)cc(OC)c1C(=O)c1c(O)cc(C)cc1O`: the inhibition is 0%.

In the case of `Cc1cc(N2CCN(C(=O)c3ccco3)CC2)n2nc(C)c(-c3ccccc3)c2n1`, the inhibition was 3.95%.

As to `CCOc1ccc2c(c1)C(=O)c1cc(OCC(=O)O)ccc1-2`, the inhibition is -3.72%.

Turning to `CCc1ccc2oc(C(=O)Nc3ccc(S(N)(=O)=O)cc3)c(C)c2c1`, the inhibition was 1.87%.

As to `O=C1c2ccccc2S(=O)(=O)c2cc(C(=O)N3CCN(C(=O)c4ccccc4)CC3)ccc21`, the inhibition was -2.8%.

`COc1ccc(/C=N/N=C2/NC(=O)C(CC(=O)O)S2)cc1OS(=O)(=O)c1ccccc1` (centres undefined): the inhibition is 3.56%.

With `O=C(c1ccc2c(c1)OCCO2)N1CCN(Cc2ccccc2)CC1`, the inhibition is 0.55%.

In the case of `Cc1ccc(SC(C)c2nc(-c3ccccc3)no2)cc1` (centres undefined), the inhibition is 14.3% (active).

Turning to `COc1ccc(N=C2NC(=O)/C(=C\C=C\c3ccco3)S2)cc1`, the inhibition was 8.93%.

As to `CN(Cc1c(O)ccc2c1oc(=O)c1ccccc12)C1CCCCC1`, the inhibition was 14% (active).

`COc1cccc(N=Nc2c(=O)[nH]n3c(=O)cc(C)[nH]c23)c1`: the inhibition was 13% (active).

For `NS(=O)(=O)c1ccc(CNC(=O)NC2(c3ccccc3)CC2)cc1`, the inhibition was -5.17%.

On to `Cc1sc2nc(SCc3nnc(-c4cccs4)o3)n(C3CCCC3)c(=O)c2c1C`, for which the inhibition is -5.93%.

In the case of `O=C(CNc1cccc(C(F)(F)F)c1)N/N=C/c1ccccc1C(=O)O`, the inhibition was 13.4% (active).

As to `S=C=Nc1ccccn1`, the inhibition was -0.05%.

For the compound `CCCCN(CCCC)CCNC(=O)CNC(=O)c1cccs1`, the inhibition was 2.63%.

`CCOC(=O)C1=C2NC(=O)c3ccccc3N2C(=O)C1`: the inhibition is 13.7% (active).

For `O=C1NC(=Nc2ccccc2)S/C1=C\C=C\c1ccco1`, the inhibition is 14.8% (active).

In the case of `Clc1cccc(/C=N/Nc2ncnc3ccccc23)c1`, the inhibition is 14.7% (active).

For `CCOc1cc(/C=C2/SC(=S)NC2=O)ccc1OC(=O)c1ccco1`, the inhibition was 1.76%.

Consider `COc1ccc(N2C(=O)C(Cl)=C(Nc3ccccc3OC)C2=O)cc1`, for which the inhibition was 3.86%.

With `COc1ccc(/C=N/NC(=O)CN(CCc2ccccc2)S(=O)(=O)c2ccc(NC(C)=O)cc2)cc1OC`, the inhibition was 1.25%.
